From PubChem
BAZ2B inh = qHTS Assay for Inhibitors of BAZ2B; AlphaScreen BAZ2B-H3K14Ac peptide displacement; Potency, µM (highest dose often 114 µM), for the others: at the top dose activity change, negative = inhibition, actives largely listed as inhibitors; Bromodomain adjacent to zinc finger domain protein 2B (Homo sapiens), Q9UIF8; actives 4.4% (n = 360,000); further: on the % scale 0 is the no-effect control and ±100 the full control effect; nearly all actives have a fitted effect of over 60% in size
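AlphaScreen luminescence quantifies BAZ2B engagement of H3K14Ac peptide; the protein and biotinylated peptide are both at 50 nM final, buffer PBS pH 7.4 with 0.01% Tween-20, all steps at room temperature.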
HP1b binding inh = HTS for Inhibitors of HP1-beta Chromodomain Interactions with Methylated Histone Tails; Chromobox protein homolog 1 (Homo sapiens), P83916; AlphaScreen HP1-beta / biotin-H3K9me3 peptide binding; Potency, µM (top dose mostly 114 µM), for the others: at the top dose activity change, negative = inhibition, actives largely listed as inhibitors; actives 0.56% (n = 390,000); AID 540317, 2011; further: nearly all actives have a fitted effect of over 70% in size
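Compound inhibition of the preformed complex between 50 nM HP1-beta and 50 nM biotinylated H3K9me3 peptide was read by AlphaScreen. Buffer was PBS pH 7.4 with 0.01% Tween-20. Incubations ran 30 min at room temperature, with 10 ug/mL donor/acceptor beads.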
JMJD2A Tudor = qHTS Assay for Inhibitors of JMJD2A-Tudor Domain | Lysine-specific demethylase 4A (Homo sapiens), O75164 | AlphaScreen JMJD2A-Tudor / H3K4me3 peptide binding | Potency, µM (titrated, usually from 114 µM), inactives show at the top dose activity change, negative = inhibition, most hits filed as inhibitors | actives 4.4% (n = 390,000) | AID 504339, 2011; further: on the % scale 0 is the no-effect control and ±100 the full control effect; nearly all actives have a fitted effect of over 50% in size
G9a block = qHTS Assay for Inhibitors of Histone Lysine Methyltransferase G9a; Potency, µM (top dose mostly 102 µM), for inactives: at the highest dose activity, negative = inhibition, usual class: inhibitors; actives 8.8% (n = 350,000); G9a H3K9 monomethylation, AlphaScreen, 2 h; Histone-lysine N-methyltransferase EHMT2 (Homo sapiens), Q96KQ7; further: on the % scale 0 is the no-effect control and ±100 the full control effect; nearly all actives have a fitted effect of over 75% in size
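Enzyme 20 nM + cpd, 15 min RT; add b-H3K9 pep 500 nM / SAM 20 uM; 2 h RT; anti-H3K9me1 Ab 0.5 ug/mL + SA donor / anti-rabbit acceptor beads 20 ug/mL each, 10 min; AlphaScreen read.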
GLS inh = qHTS for Inhibitors of Glutaminase (GLS); actives 0.21% (n = 410,000); GLS enzymatic activity, qHTS titration; Glutaminase kidney isoform, mitochondrial (Homo sapiens), O94925; Potency, µM (top dose mostly 45.5 µM), for the others: at the highest dose activity change, negative = inhibition, actives largely listed as inhibitors; further: on the % scale 0 is the no-effect control and ±100 the full control effect
Target sequence (O94925 whole entry, looked up, canonical isoform): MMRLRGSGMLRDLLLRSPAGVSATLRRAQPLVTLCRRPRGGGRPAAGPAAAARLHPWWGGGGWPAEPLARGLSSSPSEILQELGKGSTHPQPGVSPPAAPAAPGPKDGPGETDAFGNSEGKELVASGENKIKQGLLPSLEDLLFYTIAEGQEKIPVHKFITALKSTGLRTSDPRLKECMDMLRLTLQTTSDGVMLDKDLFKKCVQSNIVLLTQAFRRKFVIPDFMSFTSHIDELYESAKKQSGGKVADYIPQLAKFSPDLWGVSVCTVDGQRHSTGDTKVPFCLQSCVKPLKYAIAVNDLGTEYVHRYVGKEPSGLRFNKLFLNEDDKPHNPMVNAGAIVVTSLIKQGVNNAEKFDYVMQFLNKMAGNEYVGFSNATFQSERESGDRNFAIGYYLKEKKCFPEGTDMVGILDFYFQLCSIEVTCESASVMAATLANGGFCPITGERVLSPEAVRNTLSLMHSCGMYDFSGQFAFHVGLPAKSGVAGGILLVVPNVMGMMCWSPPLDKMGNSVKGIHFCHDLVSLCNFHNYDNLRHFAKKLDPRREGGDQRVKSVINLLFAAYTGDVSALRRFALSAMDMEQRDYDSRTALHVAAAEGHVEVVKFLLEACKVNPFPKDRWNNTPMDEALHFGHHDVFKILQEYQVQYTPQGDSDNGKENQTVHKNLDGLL
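hKGA; 45 mM KH2PO4 pH 8.2 + 0.02% Tween-20; cpd via pin tool; 1 mM Gln soln; GluOx/HRP/Amplex Red; RT 30 min; fluor. t0 & final.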
* hit, by the source's call; ? = inconclusive; . = no result given; [ ] = dose if it differs, or a comment. Rows were chosen to be rich in hits. Some 10% of all compounds tested hit in one or more screens of this group. The call rests on the fitted dose curve; in most records, active means well fitted curve in the direction sought with a large enough effect; inconclusive means small, poorly fitted or top-dose-only effect, or another doubt; inactive means no such curve, though single readings can be large; an effect the other way counts as inactive or inconclusive. Potency means the concentration at half of the fitted maximal effect.

SMILES | BAZ2B inh | HP1b binding inh | JMJD2A Tudor | G9a block | GLS inh
CCC(Sc1nncn2c1cc1oc(C)cc12)C(=O)Nc1ccc(F)cc1 (stereo not drawn) | -31% | 18% | -2% | ? | -1%
COc1ccc(Nc2nc(NN)nc(Nc3ccc(OC)cc3)n2)cc1 | 25µM* | 15% | 45µM* | -1% | 8%
CC(C)(C)NC(=O)C[C@H]1C[C@H](C(=O)N2CCCCC2)[C@@]2(C)c3[nH]c4cc(-c5ccco5)ccc4c3CCN2C1=O | . | -23% | 50µM* | . | 9%
O=C(NCC1CCCCC1)C1(CC2CC(c3ccc(Cl)cc3)=NO2)CCNCC1 (stereo not drawn) | -1% | 38% | -18% | 45µM* | -8%
O=C1CC(SCc2nc3ccccc3[nH]2)C(=O)N1c1ccc(F)c(Cl)c1 (stereo not drawn) | ? | 62% | 3% | 40µM* | .
CCCCc1c(O)nc(N2CCN(Cc3ccccc3)CC2)[nH]c1=O | 7% | 10% | -24% | 40µM* | 5%
CCOc1ccccc1NC(=O)c1cc(S(=O)(=O)N2CCOCC2)ccc1C | -8% | 2% | -15% | -2%[0.501 µM] | 0%
CCOC(=O)c1ccc(NS(=O)(=O)c2ccc3[nH]c(=O)[nH]c3c2)cc1 | 0% | -26% | -17% | 11µM* | 9%
Cc1ccc(-c2ccc(/C=N/N3C(=O)C4C5C=CC(C6CC56)C4C3=O)o2)c([N+](=O)[O-])c1 (stereo not drawn) | ? | -15% | -25%[57.1 µM] | 45µM* | 1%
CCn1c2ccccc2c2nc3cc(S(=O)(=O)N4CCOCC4)ccc3nc21 | 1% | ? | -9%[57.1 µM] | 2.2µM* | 1%
COc1ccc(N2CCN(C(=O)CSc3nc(-c4ccccc4)no3)CC2)cc1 | -13% | 17% | -13% | -18%[59 µM] | -3%
COc1ccc(NC(=O)CN(c2ccccc2OC)S(C)(=O)=O)c(OC)c1 | 3% | 25% | -7% | -1%[59 µM] | 1%
Cc1ccc(-c2cc3c(N4CCN(c5cc(C)ccc5C)CC4)nccn3n2)cc1 | ? | -17% | -25% | ? | -17%
FC(F)Oc1ccc(NC(=S)NNc2ccnc3cc(Cl)ccc23)cc1 | ? | ? | ? | 40µM* | -2%
Cc1cc(S(=O)(=O)N2CCCC(N(C)CCc3ccccn3)C2)c(C)s1 (stereo not drawn) | -17% | . | . | 50µM* | .
Cc1cnn(C(=O)c2cc(-c3ccccn3)nc3ccc(Cl)cc23)c1 | 56µM* | 13% | -15% | ? | -1%
COc1ccc(Cn2c(O)c(C=Nc3ccccc3C(=O)O)c3ccccc3c2=O)cc1 | 79µM* | -11% | -34% | . | 2%
CCOC(=O)C1=C(C)Nc2ncnn2C1c1ccc(N(C)C)cc1 (stereo not drawn) | -11% | 0% | ? | ? | 12%
CC1CCN(S(=O)(=O)c2ccc(NC(=O)CNC3CCCCC3)cc2)CC1 | 3% | -10% | -12% | 22% | 6%
COc1ccc(/C=C2/C(=O)N(c3ccccc3)N=C2C)cc1Br | 13µM* | 22µM* | 18µM* | 35µM* | 5%
C=CCC1Cc2c(Br)cccc2C(CC=C)N1 (stereo not drawn) | 1% | 43% | 12% | ? | 0%
Nn1c(SCC(=O)Nc2ccc(OC(F)F)cc2)nnc(Cc2ccccc2)c1=O | 3% | 28% | -7% | -4% | 2%
CC1(C(=O)Nc2cccc3ccccc23)CCN1C(=O)Cc1ccc(Cl)cc1Cl (stereo not drawn) | . | . | . | . | -9%
Cc1ccc(C)n1-c1ccc(C#N)cn1 | -14% | -19% | -23% | -28% | 2%
CCNc1ncc2nc(-c3ccc(F)cc3)c(=O)n(C)c2n1 | . | . | . | -11%[0.501 µM] | .
SMILES | BAZ2B inh | HP1b binding inh | JMJD2A Tudor | G9a block | GLS inh
CNC1C(O)C(O)C(CO)O[C@H]1OC1C(O[C@@H]2C(O)C(O)[C@@H](N=C(N)N)C(O)C2N=C(N)N)OC(C)[C@]1(O)C=O (stereo partly drawn) | . | . | . | -27%[2.33 µM] | .
COc1cc(OC)c(OC)cc1CNc1cc(C)ccc1OC | . | ? | 40µM* | 7.9µM* | 21%
COCCNC(=O)c1cc2n(n1)CCCN(Cc1ccc(C)cc1)C2=O | 0% | -7% | -27% | 2%[59 µM] | 2%
O=C(Nc1ccc2nc(-c3ccco3)[nH]c2c1)c1ccco1 | ? | 37% | -26% | 71µM* | -2%
Cc1cc(=O)oc2cc(OCC(=O)N3CCC(C(N)=O)CC3)ccc12 | 4% | 20% | -12% | . | 3%
COc1ccc(Br)c2c1-c1nc(NC(=O)c3ccc(F)cc3)sc1C2 | 71µM* | 34% | -26% | -22%[59 µM] | 2%
O=C(NCCN1CCCC(O)C1)c1cc(COc2cccc(C(F)(F)F)c2)on1 (stereo not drawn) | . | . | . | . | -8%
Cc1cc(-c2ccc(S(=O)(=O)Nc3cc(Cl)ccc3C)s2)on1 | 5% | 47% | -7% | 7%[59 µM] | -1%
CCOc1cc(-c2nn3cnnc3s2)cc(OCC)c1OCC | 3% | -9% | 18µM* | 2% | ?
O=C(/C=C/c1ccco1)N(Cc1ccccc1)C1CCS(=O)(=O)C1 (stereo not drawn) | -28% | 26% | -15% | 35µM* | -10%
CSc1ccccc1C(=O)NC1CCCN(c2ccc(C(F)(F)F)cn2)C1 (stereo not drawn) | -13%[57.1 µM] | 67% | -6% | 8.9µM* | -7%
C[C@@H]1CN(S(=O)C(C)(C)C)[C@H](CCO)/C1=C\CCO (stereo partly drawn) | . | 38% | -7% | . | 0%
O=C(c1cccs1)N1CCCc2cc(NS(=O)(=O)c3ccc(Br)cc3)ccc21 | -25% | -7% | -33% | -27%[59 µM] | 0%
O=C(NCc1cccs1)c1nn(-c2ccccc2F)nc1CO | -11% | 29% | -17% | -1%[59 µM] | -12%
CCOc1ccc(C(=O)NCC(C)C)cc1 | 8% | 17% | 6%[57.1 µM] | 0.89µM* | 2%
CC1CN2C(c3ccc([N+](=O)[O-])cc3)=CSC2=N1 (stereo not drawn) | -6% | ? | 79µM* | 14%[0.501 µM] | -22%
CCOc1ccc(C(=O)NC(=S)Nc2ccc(N3CCC(C)CC3)cc2)cc1[N+](=O)[O-] | ? | -32% | ? | 10µM* | 26%
O=[N+]([O-])c1cc(-n2cccc2)ccc1N1CCOCC1 | 35µM* | 71µM* | 50µM* | ? | 5%
O=[N+]([O-])c1ccccc1OCCCN1CCOCC1 | -5% | -4% | -5% | 38%[0.501 µM] | 0%
